nsP2pro primary: Primary qHTS for inhibitors of NSP2Pro chikungunya virus (CHIKV); 1.1% of 31,000 active; FRET peptide cleavage, nsP2pro, fluorescence 1 h; Potency, µM (top dose mostly 24.9 µM), without a hit: top-dose activity change, negative = inhibition, hits mostly inhibitors; Polyprotein P1234 (Chikungunya virus (strain S27-African prototype)), Q8JUX6; AID 1964107, 2024; further: nearly all actives have a fitted effect of over 60% in size
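FRET cleavage of 2.5 uM peptide 2 by 150 nM CHIKV protease domain at pH 8.0 (Tris, Tween 20). Compounds at 7 concentrations (up to 25 uM) preincubated 15 min. Fluorescence read after 1 h at room temperature.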
nsP2 cell sec: Secondary cell base assay for inhibitors of NSP2Pro Chikungunya virus (CHIKV). shares compounds with nsP2pro primary. cell-based CHIKV nsP2 protease reporter assay. Potency, µM (top dose mostly 51.1 µM), inactives show at the highest dose activity change, negative = inhibition, actives largely listed as inhibitors. 10% of 450 active; further: nearly all actives have a fitted effect of over 70% in size
Target sequence (Q8JUX6 220-798 limits assumed): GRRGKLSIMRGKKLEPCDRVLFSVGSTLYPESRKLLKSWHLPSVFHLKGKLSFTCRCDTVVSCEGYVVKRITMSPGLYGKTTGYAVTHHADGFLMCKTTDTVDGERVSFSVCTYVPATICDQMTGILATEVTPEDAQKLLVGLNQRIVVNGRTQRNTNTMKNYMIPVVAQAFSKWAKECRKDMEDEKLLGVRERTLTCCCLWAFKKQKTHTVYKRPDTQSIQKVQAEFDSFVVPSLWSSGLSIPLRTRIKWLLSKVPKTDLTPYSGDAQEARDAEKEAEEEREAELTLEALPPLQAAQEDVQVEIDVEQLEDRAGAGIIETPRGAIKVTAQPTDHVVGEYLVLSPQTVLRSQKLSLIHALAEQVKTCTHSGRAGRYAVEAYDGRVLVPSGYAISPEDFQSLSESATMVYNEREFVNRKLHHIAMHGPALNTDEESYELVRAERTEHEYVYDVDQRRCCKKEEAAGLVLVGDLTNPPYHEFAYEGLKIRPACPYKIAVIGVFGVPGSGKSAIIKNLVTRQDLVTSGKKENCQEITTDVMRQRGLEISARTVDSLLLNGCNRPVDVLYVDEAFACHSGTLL
NSP2 full ctr: Selectivity profile for inhibitors of NSP2Pro chikungunya virus (CHIKV): Full length NSP2 enzyme counterscreen (CHIKV-NSP2); 39% of 410 active; Full-length CHIKV NSP2 protease enzymatic counterscreen; shares compounds with nsP2pro primary; Potency, µM (titrated, usually from 50.7 µM), inactives show at the highest dose activity change, negative = inhibition, usual class: inhibitors; further: nearly all actives have a fitted effect of over 65% in size
Furin counter: Selectivity profile for inhibitors of NSP2Pro chikungunya virus (CHIKV): Human furin counterscreen | shares compounds with nsP2pro primary | Recombinant human furin enzymatic counterscreen, fluorogenic substrate | Potency, µM (series often up to 50.6 µM), without a hit: top-dose activity change, negative = inhibition, usual class: inhibitors | 6% of 410 active
nsP2 NS23 pep: Selectivity profile for inhibitors of NSP2Pro chikungunya virus (CHIKV): Endogenous NS2/3 peptide Counterscreen; shares compounds with nsP2pro primary; Purified CHIKV nsP2 protease, endogenous NS2/3 peptide cleavage; Potency, µM (highest dose often 51 µM), inactives show at the highest dose activity change, negative = inhibition, most hits filed as inhibitors; 34% of 410 active; AID 1964103, 2024; further: nearly all actives have a fitted effect of over 55% in size
Papain cs: Selectivity profile for inhibitors of NSP2Pro chikungunya virus (CHIKV): Papain Counterscreen; shares compounds with nsP2pro primary; purified papain protease activity, enzymatic inhibition; Potency, µM (doses to about 51 µM), without a hit: at the top dose activity change, negative = inhibition, actives largely listed as inhibitors; 5% of 410 active; AID 1964104, 2024
nsP2pro confirm: Confirmatory qHTS for inhibitors of NSP2Pro chikungunya virus (CHIKV); shares compounds with nsP2pro primary; CHIKV nsP2 protease enzymatic activity, qHTS; Potency, µM (doses to about 25.5 µM), inactives show at the highest dose activity change, negative = inhibition, most hits filed as inhibitors; 43% of 410 active; AID 1964105, 2024; further: nearly all actives have a fitted effect of over 75% in size
HCV NS3 counter: Selectivity profile for inhibitors of NSP2Pro chikungunya virus (CHIKV): NS34A-HCV Counterscreen; 20% of 410 active; HCV NS3/4A protease biochemical counterscreen; AID 1964106, 2024; shares compounds with nsP2pro primary; Potency, µM (series often up to 50.9 µM), usual class: inhibitors; further: nearly all actives have a fitted effect of over 55% in size
* marks the source's active call; other numbers are inactive results; i = inactive; ? = inconclusive; nt = no result given; [ ] = dose if it differs, or a comment. Many of the other results were omitted from the sample, so hits are more common in it than they were. The call rests on the fitted dose curve. On the % scale 0 is the no-effect control and ±100 the full control effect; potency means the concentration at half of the fitted maximal effect.

SMILES	nsP2pro primary	others
CC(C)N1CCc2c(sc(NC(=O)Cc3ccccc3)c2-c2nc3ccccc3s2)C1	-2%
Cc1ccccc1Cn1c(C(=O)O)c(CNCc2cccc(F)c2)c2ccccc21	-28%
COc1cc(-c2noc(CSc3nc(-c4ccc(F)cc4)cc(=O)[nH]3)n2)cc(OC)c1OC	-20%
O=C(N[C@H](CO)[C@H](O)c1ccc([N+](=O)[O-])cc1)C(Cl)Cl	-5%
C=C1C(=O)OC2/C=C(/C)C3=CC(=O)C(C)(CC(OC(=O)/C(C)=C/COC(C)=O)C12)O3 (stereo not drawn)	-6%[10 µM]
C=C1CC[C@]2(C(=O)O[C@@H]3O[C@H](CO)[C@@H](O)[C@H](O)[C@H]3O)CC[C@]3(C)C(=CCC4[C@@]5(C)C[C@H](O)[C@@H](O[C@@H]6O[C@H](C(=O)O)[C@@H](O)[C@H](O)[C@H]6O)[C@](C)(C=O)C5CC[C@]43C)C2C1 (stereo partly drawn)	0%[5.1 µM]
CCOc1cc2c(cc1OCC)CN(C(=O)c1cc3sccc3n1Cc1ccccc1)CC2	4%
CC1=CC2/C=C(\C)CCC(O)C(=O)C(O)CC(=O)C23C(=O)NC(CC(C)C)C3C1C (stereo not drawn)	21%[10 µM]
CCCN(C/C=C/c1ccccc1)C(=O)c1cccc(OCC(N)=O)c1	4%
COc1ccc(Cl)cc1NC(=O)N1CC(=O)Nc2sc3c(c2C1c1ccccc1)CCCC3 (stereo not drawn)	4%
CCN(CC)C(=O)c1ccc(NC(=O)Cn2nc(-c3ccc(C)cc3)c3ccccc3c2=O)cc1	-6%
CN1CCC(c2c[nH]c3ccc(NC(=O)c4ccc(F)cc4)cc23)CC1	16%
COc1cc(NC(=O)Nc2cccc(-c3noc(C)n3)c2)cc(OC)c1OC	-18%
Cc1ccc(N[S+](=O)([O-])c2cc3c(cc2Cl)NC(=O)CO3)cc1Br	3%
Cc1c(Cc2ccc3ccccc3n2)c2cc(F)ccc2n1CC(=O)O	?	nsP2 cell sec=-3%;NSP2 full ctr=45%;Furin counter=-8%;nsP2 NS23 pep=i;Papain cs=-18%;nsP2pro confirm=?;HCV NS3 counter=i
O=C(NC1CC(=O)N(c2ccc3c(c2)OCCO3)C1)c1c(F)cccc1Cl (stereo not drawn)	-5%
C=C(C(=O)OC)[C@]12O[C@@](C)(CC[C@@]3(O)/C(=C\C)C(=O)O[C@]3(C)C[C@@H]1OC(=O)C(CO)CN1CCCC1C(=O)O)CC2=O (stereo partly drawn)	?	nsP2 cell sec=-3%[17.6 µM];NSP2 full ctr=2.4µM*;Furin counter=-7%[17.3 µM];nsP2 NS23 pep=?;Papain cs=-22%[17.2 µM];nsP2pro confirm=2.1µM*;HCV NS3 counter=?
COc1cccc(C2=NN(S(C)(=O)=O)C(c3cn(-c4ccccc4)nc3-c3cccs3)C2)c1 (stereo not drawn)	-26%
CCc1ccc(-n2c(CCC(=O)O)ccc2-c2cccs2)cc1	-18%
COc1ccc2cc(CNc3ccccc3)c(=O)n(CC(=O)Nc3ccc(C(C)=O)cc3)c2c1	-10%
O=C(Nc1ccc(N2CCOCC2)c(Cl)c1)c1ccc(Br)o1	?	nsP2 cell sec=18µM*;NSP2 full ctr=13%;Furin counter=-13%;nsP2 NS23 pep=14%;Papain cs=-18%;nsP2pro confirm=9%;HCV NS3 counter=i
CCC/C=C1\OC(=O)C2=C1CCC(O)C2O (stereo not drawn)	3%
COC(=O)N[C@H](C(=O)N1CCC[C@H]1c1ncc(-c2ccc(-c3ccc(-c4cnc([C@@H]5CCCN5C(=O)[C@@H](NC(=O)OC)C(C)C)[nH]4)cc3)cc2)[nH]1)C(C)C	?	nsP2 cell sec=-11%;NSP2 full ctr=?;Furin counter=-8%;nsP2 NS23 pep=-19%;Papain cs=i;nsP2pro confirm=?;HCV NS3 counter=i

High-throughput results: PubChem, National Center for Advancing Translational Sciences (NCATS)
